# In PubChem BioAssay AID1159580 (chemical genetic matrix, 2015):
# Among all 5,500 compounds or so, about 2,000 (36%) were called active. About 18% were inconclusive and are not listed. The list shows a part of the results. A number with no mark means an inactive call. No stated cut-off is given here; in the data, active means normalized growth mostly below about 0.91 (no sharp cut-off); inconclusive means no clear call, values can overlap the other calls; inactive means mostly above about 0.92.
# Assay: chemical genetic growth profiling, strain panel (AID 1159580);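 further: tested at 20 µM; growth read once vehicle control cultures reached saturation at 30 °C; 1 = growth at the plate median or of vehicle wells; lower values mean less growth of the strain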
# Conditions: growth OD
structure (smiles),measurement,setting,value
COc1c2ccoc2cc2oc(C)cc(=O)c12,normalized growth,"S. cerevisiae deletion strains, locus YKL009W, strain mrt4, hits give low values",0.965
same,normalized growth,"S. cerevisiae deletion strains, locus YKL068W, hits give low values",0.982
same,normalized growth,"S. cerevisiae deletion strains, locus YKL085W, strain MDH1 (second series), hits give low values",0.974
same,normalized growth,"S. cerevisiae deletion strains, locus YKL085W, strain MDH1, hits give low values",0.974
same,normalized growth,"S. cerevisiae deletion strains, locus YKL160W, strain elf1, hits give low values",0.993
same,normalized growth,"S. cerevisiae deletion strains, locus YKL190W, strain CNB1, hits give low values",0.978
same,normalized growth,"S. cerevisiae deletion strains, locus YKR001C, strain vps1, hits give low values",0.961
same,normalized growth,"S. cerevisiae deletion strains, locus YKR026C, strain gcn3, hits give low values",0.982
same,normalized growth,"S. cerevisiae deletion strains, locus YKR091W, strain srl3, hits give low values",0.998
same,normalized growth,"S. cerevisiae deletion strains, locus YLL001W, strain dnm1, hits give low values",0.998
same,normalized growth,"S. cerevisiae deletion strains, locus YLL026W, hits give low values",0.992
same,normalized growth,"S. cerevisiae deletion strains, locus YLL041C, strain sdh2, hits give low values",1.01
same,normalized growth,"S. cerevisiae deletion strains, locus YLR027C, strain aat2, hits give low values",0.997
same,normalized growth,"S. cerevisiae deletion strains, locus YLR039C, strain RIC1, hits give low values",0.968
same,normalized growth,"S. cerevisiae deletion strains, locus YLR058C, strain SHM2, hits give low values",0.936
same,normalized growth,"S. cerevisiae deletion strains, locus YLR102C, strain apc9, hits give low values",0.992
same,normalized growth,"S. cerevisiae deletion strains, locus YLR113W, strain HOG1, hits give low values",1.1
same,normalized growth,"S. cerevisiae deletion strains, locus YLR221C, strain rsa3, hits give low values",0.987
same,normalized growth,"S. cerevisiae deletion strains, locus YLR258W, strain gsy2, hits give low values",0.987
same,normalized growth,"S. cerevisiae deletion strains, locus YLR262C, strain YPT6 (second series), hits give low values",1.03
same,normalized growth,"S. cerevisiae deletion strains, locus YLR262C, strain YPT6, hits give low values",0.92
same,normalized growth,"S. cerevisiae deletion strains, locus YLR268W, strain sec22, hits give low values",1.02
same,normalized growth,"S. cerevisiae deletion strains, locus YLR320W, strain mms22, hits give low values",0.993
same,normalized growth,"S. cerevisiae deletion strains, locus YLR330W, strain CHS5, hits give low values",0.986
same,normalized growth,"S. cerevisiae deletion strains, locus YLR342W, strain FKS1 (second series), hits give low values",1.01
same,normalized growth,"S. cerevisiae deletion strains, locus YLR342W, strain FKS1, hits give low values",0.984
same,normalized growth,"S. cerevisiae deletion strains, locus YLR357W, strain rsc2, hits give low values",0.98
same,normalized growth,"S. cerevisiae deletion strains, locus YLR370C, strain arc18, hits give low values",0.992
same,normalized growth,"S. cerevisiae deletion strains, locus YLR371W, strain rom2, hits give low values",0.986
same,normalized growth,"S. cerevisiae deletion strains, locus YLR384C, strain iki3, hits give low values",1
same,normalized growth,"S. cerevisiae deletion strains, locus YLR418C, strain cdc73, hits give low values",0.835 (active)
same,normalized growth,"S. cerevisiae deletion strains, locus YML016C, strain PPZ1, hits give low values",0.977
same,normalized growth,"S. cerevisiae deletion strains, locus YML032C, strain rad52, hits give low values",0.912
same,normalized growth,"S. cerevisiae deletion strains, locus YML120C, strain ndi1, hits give low values",1.02
same,normalized growth,"S. cerevisiae deletion strains, locus YML124C, strain tub3, hits give low values",0.99
same,normalized growth,"S. cerevisiae deletion strains, locus YMR058W, strain fet3, hits give low values",1
same,normalized growth,"S. cerevisiae deletion strains, locus YMR078C, strain ctf18, hits give low values",0.977
same,normalized growth,"S. cerevisiae deletion strains, locus YMR125W, strain sto1, hits give low values",0.997
same,normalized growth,"S. cerevisiae deletion strains, locus YMR129W, hits give low values",0.999
same,normalized growth,"S. cerevisiae deletion strains, locus YMR205C, strain PFK2, hits give low values",1.01
same,normalized growth,"S. cerevisiae deletion strains, locus YMR223W, strain ubp8, hits give low values",0.956
same,normalized growth,"S. cerevisiae deletion strains, locus YMR231W, strain pep5, hits give low values",1.01
same,normalized growth,"S. cerevisiae deletion strains, locus YMR307W, strain GAS1, hits give low values",0.961
same,normalized growth,"S. cerevisiae deletion strains, locus YNL067W, strain RPL9B, hits give low values",0.96
same,normalized growth,"S. cerevisiae deletion strains, locus YNL071W, strain lat1, hits give low values",0.993
same,normalized growth,"S. cerevisiae deletion strains, locus YNL128W, strain TEP1, hits give low values",0.943
same,normalized growth,"S. cerevisiae deletion strains, locus YNL153C, strain GIM3, hits give low values",0.93
same,normalized growth,"S. cerevisiae deletion strains, locus YNL183C, strain NPR1, hits give low values",0.983
same,normalized growth,"S. cerevisiae deletion strains, locus YNL209W, strain ssb2, hits give low values",0.983
same,normalized growth,"S. cerevisiae deletion strains, locus YNL233W, strain BNI4, hits give low values",0.924
same,normalized growth,"S. cerevisiae deletion strains, locus YNL248C, strain rpa49, hits give low values",1
same,normalized growth,"S. cerevisiae deletion strains, locus YNL250W, strain rad50, hits give low values",0.987
same,normalized growth,"S. cerevisiae deletion strains, locus YNL271C, strain bni1, hits give low values",0.986
same,normalized growth,"S. cerevisiae deletion strains, locus YNL298W, strain CLA4, hits give low values",0.975
same,normalized growth,"S. cerevisiae deletion strains, locus YNL307C, strain MCK1, hits give low values",0.991
same,normalized growth,"S. cerevisiae deletion strains, locus YNL322C, strain KRE1 (second series), hits give low values",0.984
same,normalized growth,"S. cerevisiae deletion strains, locus YNL322C, strain KRE1, hits give low values",0.976
same,normalized growth,"S. cerevisiae deletion strains, locus YNR049C, strain mso1, hits give low values",0.993
same,normalized growth,"S. cerevisiae deletion strains, locus YNR052C, strain pop2, hits give low values",0.977
same,normalized growth,"S. cerevisiae deletion strains, locus YOL006C, strain TOP1, hits give low values",0.946
same,normalized growth,"S. cerevisiae deletion strains, locus YOL012C, strain htz1",1.83
same,normalized growth,"S. cerevisiae deletion strains, locus YOL147C, strain pex11, hits give low values",0.984
same,normalized growth,"S. cerevisiae deletion strains, locus YOR001W, strain rrp6, hits give low values",0.982
same,normalized growth,"S. cerevisiae deletion strains, locus YOR061W, strain CKA2, hits give low values",0.959
same,normalized growth,"S. cerevisiae deletion strains, locus YOR069W, strain VPS5, hits give low values",0.993
same,normalized growth,"S. cerevisiae deletion strains, locus YOR070C, strain gyp1, hits give low values",0.984
same,normalized growth,"S. cerevisiae deletion strains, locus YOR080W, strain dia2, hits give low values",1.02
same,normalized growth,"S. cerevisiae deletion strains, locus YOR083W, strain WHI5, hits give low values",0.994
same,normalized growth,"S. cerevisiae deletion strains, locus YOR106W, strain vam3, hits give low values",0.994
same,normalized growth,"S. cerevisiae deletion strains, locus YOR136W, strain idh2, hits give low values",0.996
same,normalized growth,"S. cerevisiae deletion strains, locus YOR144C, strain elg1, hits give low values",0.989
same,normalized growth,"S. cerevisiae deletion strains, locus YOR184W, strain ser1, hits give low values",0.967
same,normalized growth,"S. cerevisiae deletion strains, locus YOR231W, strain MKK1, hits give low values",1.07
same,normalized growth,"S. cerevisiae deletion strains, locus YOR265W, strain rbl2, hits give low values",1
same,normalized growth,"S. cerevisiae deletion strains, locus YOR270C, strain vph1, hits give low values",0.997
same,normalized growth,"S. cerevisiae deletion strains, locus YOR290C, strain snf2, hits give low values",0.974
same,normalized growth,"S. cerevisiae deletion strains, locus YOR316C, strain cot1, hits give low values",0.995
same,normalized growth,"S. cerevisiae deletion strains, locus YPL051W, strain arl3, hits give low values",0.979
same,normalized growth,"S. cerevisiae deletion strains, locus YPL078C, strain atp4, hits give low values",0.992
same,normalized growth,"S. cerevisiae deletion strains, locus YPL106C, strain sse1, hits give low values",0.95
same,normalized growth,"S. cerevisiae deletion strains, locus YPL240C, strain hsp82, hits give low values",0.99
same,normalized growth,"S. cerevisiae deletion strains, locus YPL241C, strain CIN2, hits give low values",0.976
same,normalized growth,"S. cerevisiae deletion strains, locus YPL256C, strain CLN2, hits give low values",1.05
same,normalized growth,"S. cerevisiae deletion strains, locus YPR119W, strain clb2, hits give low values",0.986
same,normalized growth,"S. cerevisiae deletion strains, locus YPR141C, strain kar3, hits give low values",0.984
same,normalized growth,"S. cerevisiae deletion strains, locus YPR163C, strain tif3, hits give low values",0.978
same,normalized growth,"S. cerevisiae deletion strains, locus YPR167C, strain met16, hits give low values",0.991
same,normalized growth,"S. cerevisiae deletion strains, strain wtn01, hits give low values",1.03
same,normalized growth,"S. cerevisiae strains, strain wild type, hits give low values",0.965
